“And” between values parts separate entries of the source, which are not always exact repeats. Equal values may be shown once. Values without a mark were called inactive. The source made the active and inactive calls. Calls come from the whole dose curve; as a rule, active = well fitted activation curve with a large enough effect; inactive = flat fitted curve, though single readings scatter.
assay: Confirmation Concentration-Response Assay for Epigenetic Modulators; conditions: murine C127i cells, silenced GFP reporter derepression, imaging; series mostly up to 46 µM; GFP activation: at the top concentration
Source text: NIH Molecular Libraries Screening Centers Network [MLSCN] NIH Chemical Genomics Center [NCGC] MLSCN Grant: 1 X01 MH079860-01 Assay Provider: Elisabeth D. Martinez, University of Texas SW Medical Center NCGC Assay Overview: The Locus Derepression assay detects the derepression of a GFP reporter that is stably integrated in a region of the genome of murine c127i mammary cells that is presumably silenced. GFP transcription in this construct is controlled by a CMV promoter, which normally is strong and constitutively active. However, this line was selected for lack of constitutive expression of the GFP protein. GFP production can be induced by incubating the cells with histone deacetylase or DNA methyltransferase inhibitors. Compounds that cause derepression of the locus to express GFP are identified by enumerating GFP positive cells using a laser-scanning microplate cytometer.
NCGC Assay Protocol Summary: Two hundred and fifty cells in 5 uL per well were dispensed into black, clear-bottom 1536-well plates. Twenty-three nL compound was transferred to the assay plate and cells were incubated 30 hours at 37 C. Medium was removed, cells were washed two times with PBS, and GFP-positive cells were enumerated as fluorescent objects between the sizes of 20 to 120 um width and depth using a laser-scanning microplate imager (Acumen Explorer Ex3, TTP Labtech) Keywords: NIH Roadmap, MLSCN, MLI, MLSMR, qHTS, NCGC, qHTS, HDAC, DNMT, HAT, DNA methyltransferases, histone acetyl transferases, histone deacetylases

Row | Structure (SMILES) | GFP activation | Potency
1 | CCNc1nc(NCC)nc(-n2nc(C)cc2C)n1 | 2.5% | 
2 | CC(C)C(=O)NC(/C=C/c1ccccc1)c1cc([N+](=O)[O-])c2cccnc2c1O (stereo not given) | 3.5% | 
3 | CCNc1nc(NCC)nc(-n2cc(C(=O)c3cc(Cl)ccc3O)cn2)n1 | 2.5% | 
4 | O=C(CSc1cccc2cccnc12)NCc1ccccc1 | 1.5% | 
5 | CN1C(=S)SC(c2ccccc2)N(C)C1c1ccccc1 (stereo not given) | 0.5% | 
6 | CN(C)C(=O)CSc1cccc2cccnc12 |  | 6.96 µM (active)
7 | COc1ccc(NC(c2ccccn2)c2ccc3cccnc3c2O)cc1 (stereo not given) | 1.5% | 
8 | Oc1c(C(Nc2ccccn2)c2ccco2)cc(Cl)c2cccnc12 (stereo not given) | 1.5% | 
9 | Oc1c(C(Nc2ccccn2)c2ccccn2)ccc2cccnc12 (stereo not given) |  | 36.2 µM (active)
10 | O=C(Cc1ccccc1)NC(c1ccco1)c1ccc2cccnc2c1O (stereo not given) |  | 16.2 µM (active)
11 | c1cnn(-c2nc(N3CCOCC3)nc(N3CCOCC3)n2)c1 | 1% | 
12 | COc1ccc(C(=O)NC(c2ccco2)c2cc(Cl)c3cccnc3c2O)cc1 (stereo not given) | 1.5% | 
13 | O=C(CC(c1ccco1)S(=O)(=O)c1ccccc1)c1ccc(F)cc1 (stereo not given) | 8% | 
14 | CC(C)C(=O)NC(c1ccco1)c1cc([N+](=O)[O-])c2cccnc2c1O (stereo not given) | 7% | 
15 | CCCCC1CC1C(=O)Nc1ccc(OC)c(OC)c1 (stereo not given) |  | 14.3 µM (active)
16 | COC(=O)c1cccc(NC(c2ccccn2)c2ccc3cccnc3c2O)c1 (stereo not given) | 0.5% | 
17 | CC(C)C(=O)NC(c1ccc(N(C)C)cc1)c1ccc2cccnc2c1O (stereo not given) |  | 8.14 µM (active)
18 | Cc1cc(C)n(-c2nc(NC(C)C)nc(NC(C)(C)C)n2)n1 | 4.5% | 
19 | CC(C)C(=O)NC(c1ccc(C(C)C)cc1)c1cc(Cl)c2cccnc2c1O (stereo not given) | 2% | 
20 | CCN1CSC(=S)N(CC)C1 |  | 7 µM (active)

Row | Structure (SMILES) | GFP activation | Potency
21 | Cc1cc(C)n(-c2nc(NC(C)C)nc(NC(C)C)n2)n1 |  | inactive
22 | CC(/C=C/C(=O)NO)=C\[C@@H](C)C(=O)c1ccc(N(C)C)cc1 |  | 1.12 µM (active)
23 | S=C1SCN(C2CCCC2)CN1Cc1ccco1 | 2.5% | 
24 | COc1ccc(C)cc1NC(c1ccccn1)c1ccc2cccnc2c1O (stereo not given) | 1% | 
25 | Cc1cc(C)n(-c2nc(NC(C)(C)C)nc(NC(C)(C)C)n2)n1 | 3% | 
26 | O=C(CSc1cccc2cccnc12)Nc1ccccc1 | 2% | 
27 | COCc1cc(CN2CCN(C)CC2)c(O)c2ncccc12 |  | 37.6 µM (active)
28 | c1ccc(Nc2nc(Nc3ccccc3)nc(-n3cccn3)n2)cc1 | 2% | 
29 | O=C1OCCC1Sc1cccc2cccnc12 (stereo not given) |  | 7.44 µM (active)
30 | CC(C)C(=O)NC(c1cccs1)c1cc(Cl)c2cccnc2c1O (stereo not given) | 0% | 
31 | Cc1ccc2ccc(C(Nc3cccc(Cl)c3)c3ccccn3)c(O)c2n1 (stereo not given) | 0.5% | 
32 | Cc1cc(NC(c2ccccn2)c2ccc3cccnc3c2O)no1 (stereo not given) |  | 8 µM (active)
33 | Oc1c(C(Nc2ccccc2C(F)(F)F)c2ccccn2)ccc2cccnc12 (stereo not given) | 0% | 
34 | CN1CCN(Cc2cc(Cl)c3cccnc3c2O)CC1 |  | 6.08 µM (active)
35 | CC(C)C(=O)NC(c1ccco1)c1ccc2cccnc2c1O (stereo not given) |  | 7.57 µM (active) and 4.6 µM (active)
36 | Oc1ccc(COCc2ccccc2)c2cccnc12 | 1.5% | 
37 | O=C(Oc1cccc2cccnc12)c1ccc(Br)o1 |  | 14.6 µM (active)
38 | COc1ccc(C(NC(=O)C(C)C)c2ccc3cccnc3c2O)cc1 (stereo not given) |  | 7.83 µM (active)
39 | Cc1ccc(N=Nc2ccc(O)c3ncccc23)cc1C | 0% | 
40 | O=Nc1ccc(O)c2ncccc12 |  | 2.78 µM (active)
